Values joined by “and” are separate entries in the source; they are usually repeats but may differ in a detail not shown here. Equal values may be shown once. Records with an inconclusive call do not appear. Some structures have more than one record in an assay (separate samples or runs), and their calls can disagree. Active and inactive are the calls of the source. The calls were made as follows: active = hit-call score of the fitted dose curve at least 0.9, where 1 is the maximum; inconclusive = response in the unintended direction; inactive = score below 0.9.
How the values were obtained:
[1] = molecular target: rat Glycine Receptor, Strychnine-sensitive (GlyRStrySens), Glra1 (gene 25674) (UniProt P07727); assay: NVS_LGIC_rGlyRStrySens: NovaScreen (NVS) Ligand-Gated Ion Channel Assay for rat Glycine Receptor, Strychnine-sensitive (GlyRStrySens) (AID 2283341)
How it was run: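 Radioligand displacement on rat spinal cord membranes, 1 hr, filter scintillation read-out. Single-concentration duplicate screen at 25 uM; chemicals meeting threshold (e.g., 30% inhibition) rerun in concentration-response up to 50 uM. Loss of binding fitted versus DMSO.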

[2] = system: guinea pig Histamine Receptor (H2), gene 100729734; assay: NVS_GPCR_gH2: NovaScreen (NVS) G Protein-Coupled Receptor Assay for guinea pig Histamine Receptor (H2) (AID 2283342)
How it was run: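 Guinea pig striatal membrane preparation with specific radioligand; bound counts measured by filtration and scintillation 1 h post-dosing, DMSO as baseline. Chemicals passing a 25 uM duplicate screen were titrated to a 50 uM maximum.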

[3] = system: NCBI gene 100848466; assay: NVS_NR_bPR: NovaScreen (NVS) Nuclear Receptor Binding Assay for bovine Progextron Receptor (PR) (AID 2283343);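 also: actives lower bound radioligand signal below DMSO meaning displacement of the label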
How it was run: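 Scintillation counts of bound radioligand were read 18 hours after chemical addition to membranes extracted from bovine uterus. Displacement was scored as loss of signal relative to DMSO controls. Screening began at 25 uM in duplicate.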

[4] = molecular target: human Constitutive Androstane Receptor (CAR), NR1I3 (gene 9970) (UniProt Q14994); assay: NVS_NR_hCAR_Antagonist: NovaScreen (NVS) Nuclear Receptor Binding Assay for human Constitutive Androstane Receptor Antagonism (CAR) (AID 2283344)
How it was run: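 Single 25 uM duplicate primary screen, with concentration-series follow-up on actives. Cell-free binding format run in antagonist mode, TR-FRET signal taken 1 h post-dose; activity is signal loss relative to DMSO.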

[5] = molecular target: chimpanzee Androgen Receptor (AR), AR (gene 747460) (UniProt O97775); assay: NVS_NR_cAR: NovaScreen (NVS) Nuclear Receptor Binding Assay for chimpanzee Androgen Receptor (AR) (AID 2283346);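 also: radioligand displacement from AR measured by scintillation counting in a cell-free assay; a loss of bound radioligand signal versus DMSO counts as binding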
How it was run: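 Radioligand binding to chimpanzee AR expressed in Sf9/Sf21 cells, cell-free, measured 72 h after dosing by lysate-based scintillation counting. Loss of signal vs DMSO; initial duplicate screen at 25 uM, actives retested in concentration series.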

[6] = molecular target: Bile acid receptor (Homo sapiens) (UniProt Q96RI1); assay: NVS_NR_hFXR_Antagonist: NovaScreen (NVS) Nuclear Receptor Binding Assay for human Farnesoid X Receptor Antagonism (FXR) (AID 2283350)
Bile acid receptor (Homo sapiens), sequence (Q96RI1 whole entry, looked up): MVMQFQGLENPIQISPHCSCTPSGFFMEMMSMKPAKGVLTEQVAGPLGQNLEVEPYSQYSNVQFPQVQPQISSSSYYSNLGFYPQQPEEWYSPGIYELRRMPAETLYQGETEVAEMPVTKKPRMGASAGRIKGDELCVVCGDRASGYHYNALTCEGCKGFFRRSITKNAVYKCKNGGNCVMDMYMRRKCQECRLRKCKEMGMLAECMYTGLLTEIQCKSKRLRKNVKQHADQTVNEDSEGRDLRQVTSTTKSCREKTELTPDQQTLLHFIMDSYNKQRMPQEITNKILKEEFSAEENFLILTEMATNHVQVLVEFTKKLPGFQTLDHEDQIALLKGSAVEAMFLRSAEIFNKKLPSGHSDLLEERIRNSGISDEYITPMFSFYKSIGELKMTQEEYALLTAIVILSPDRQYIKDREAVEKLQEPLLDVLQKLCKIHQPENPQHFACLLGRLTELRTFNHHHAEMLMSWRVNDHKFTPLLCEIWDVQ
How it was run: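 Antagonist-format time-resolved FRET binding assay with extracted human receptor protein, read 1 hour after compound addition. Compounds first screened at 25 uM in duplicate, then actives tested in concentration series, with loss of signal relative to DMSO.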

[7] = molecular target: Estrogen receptor beta (Homo sapiens) (UniProt Q92731); assay: OT_ER_ERbERb_0480: Odyssey Thera (OT) 8-hour HEK293T Protein-Complementation Assay for Estrogen Receptor-beta/-beta Homodimer (AID 2283357);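 also: active means signal gain over DMSO baseline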
Estrogen receptor beta (Homo sapiens), sequence (Q92731 whole entry, looked up, the tested form may be a part): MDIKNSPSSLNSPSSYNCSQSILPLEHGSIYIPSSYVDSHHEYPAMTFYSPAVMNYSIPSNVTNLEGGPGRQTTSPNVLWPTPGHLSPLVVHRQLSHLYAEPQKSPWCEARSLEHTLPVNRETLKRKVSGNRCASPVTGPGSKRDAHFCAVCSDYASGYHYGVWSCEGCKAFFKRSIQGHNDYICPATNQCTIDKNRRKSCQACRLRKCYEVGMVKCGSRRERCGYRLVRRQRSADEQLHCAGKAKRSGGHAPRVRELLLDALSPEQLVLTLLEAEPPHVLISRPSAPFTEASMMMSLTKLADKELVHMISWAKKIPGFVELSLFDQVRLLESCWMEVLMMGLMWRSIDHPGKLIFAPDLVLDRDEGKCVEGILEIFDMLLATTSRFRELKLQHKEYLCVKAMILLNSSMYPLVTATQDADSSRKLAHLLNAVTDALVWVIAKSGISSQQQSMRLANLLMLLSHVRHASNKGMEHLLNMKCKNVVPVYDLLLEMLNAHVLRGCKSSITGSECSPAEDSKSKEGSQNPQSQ
How it was run: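 Homodimerization of ER-beta LBD measured by protein-fragment complementation in HEK293T; 8 h dosing; fixed, Draq5 counterstain; fluorescence intensity gain over DMSO baseline, positive fitting direction; laser scanning cytometry.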

[8] = molecular target: Retinoic acid receptor alpha (Homo sapiens) (UniProt P10276); assay: NVS_NR_hRAR_Antagonist: NovaScreen (NVS) Nuclear Receptor Binding Assay for human Retinoic Acid Alpha Receptor Antagonism (RAR) (AID 2283358)
Retinoic acid receptor alpha (Homo sapiens), sequence (P10276 whole entry, looked up): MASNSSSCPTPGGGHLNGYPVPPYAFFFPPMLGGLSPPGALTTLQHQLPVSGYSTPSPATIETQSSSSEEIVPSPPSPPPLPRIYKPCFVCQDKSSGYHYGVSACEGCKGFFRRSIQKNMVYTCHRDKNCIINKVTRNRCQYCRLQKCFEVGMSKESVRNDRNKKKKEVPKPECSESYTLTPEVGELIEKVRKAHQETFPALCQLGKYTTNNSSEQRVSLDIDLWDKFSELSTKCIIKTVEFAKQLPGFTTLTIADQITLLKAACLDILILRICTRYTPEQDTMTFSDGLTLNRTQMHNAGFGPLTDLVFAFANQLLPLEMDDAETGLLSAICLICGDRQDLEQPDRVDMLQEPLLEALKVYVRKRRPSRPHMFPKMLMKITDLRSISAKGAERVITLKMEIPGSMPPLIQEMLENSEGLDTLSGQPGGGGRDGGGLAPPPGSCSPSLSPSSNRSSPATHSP
How it was run: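 Read-out: time-resolved FRET binding signal, 2 h post-dose, cell-free extracted protein. Antagonism scored as signal loss versus DMSO negative control. Primary single-concentration screen at 25 uM in duplicate; concentration series for actives.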

[9] = molecular target: Retinoic acid receptor alpha (Homo sapiens) (UniProt P10276); assay: NVS_NR_hRARa_Agonist: NovaScreen (NVS) Nuclear Receptor Binding Assay for human Retinoic Acid Alpha Receptor Agonism (RAR) (AID 2283361)
How it was run: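 TR-FRET signal, 2 h post-dosing; cell-free extracted protein; DMSO = baseline, positive fitting direction; 25 uM single-point duplicate, then concentration series for actives.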

[10] = molecular target: human Thyroid Receptor Alpha (TRa), THRA (gene 7067) (UniProt P10827); assay: NVS_NR_hTRa_Antagonist: NovaScreen (NVS) Nuclear Receptor Binding Assay for human Thyroid Receptor Alpha Antagonism (TRa) (AID 2283362)
human Thyroid Receptor Alpha (TRa), THRA (gene 7067), sequence (P10827 whole entry, looked up): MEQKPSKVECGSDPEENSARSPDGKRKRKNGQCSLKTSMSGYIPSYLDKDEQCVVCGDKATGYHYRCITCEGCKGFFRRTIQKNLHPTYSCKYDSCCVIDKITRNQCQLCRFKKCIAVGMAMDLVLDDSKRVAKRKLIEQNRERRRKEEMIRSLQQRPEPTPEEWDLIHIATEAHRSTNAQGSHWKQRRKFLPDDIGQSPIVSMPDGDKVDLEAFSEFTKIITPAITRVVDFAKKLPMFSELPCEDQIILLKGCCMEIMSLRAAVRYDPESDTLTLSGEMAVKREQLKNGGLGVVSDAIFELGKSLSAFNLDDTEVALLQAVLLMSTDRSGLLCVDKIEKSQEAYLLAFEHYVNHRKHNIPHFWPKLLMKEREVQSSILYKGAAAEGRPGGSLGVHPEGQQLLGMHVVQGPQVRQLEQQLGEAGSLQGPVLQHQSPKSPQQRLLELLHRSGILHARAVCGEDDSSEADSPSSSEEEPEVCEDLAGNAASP
How it was run: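 Cell-free binding assay on extracted receptor protein, read 1 h after chemical dosing by AlphaLISA chemiluminescence; loss of signal relative to DMSO baseline marks antagonism. Primary screen ran in duplicate at 25 uM, with concentration series for actives.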

[11] = molecular target: bovine Estrogen Receptor (ER), ESR1 (gene 407238) (UniProt P49884); assay: NVS_NR_bER: NovaScreen (NVS) Nuclear Receptor Binding Assay for bovine Estrogen Receptor (ER) (AID 2283345);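 also: actives lower the bound radioligand count which means they displace the ER ligand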
bovine Estrogen Receptor (ER), ESR1 (gene 407238), sequence (P49884 whole entry, looked up): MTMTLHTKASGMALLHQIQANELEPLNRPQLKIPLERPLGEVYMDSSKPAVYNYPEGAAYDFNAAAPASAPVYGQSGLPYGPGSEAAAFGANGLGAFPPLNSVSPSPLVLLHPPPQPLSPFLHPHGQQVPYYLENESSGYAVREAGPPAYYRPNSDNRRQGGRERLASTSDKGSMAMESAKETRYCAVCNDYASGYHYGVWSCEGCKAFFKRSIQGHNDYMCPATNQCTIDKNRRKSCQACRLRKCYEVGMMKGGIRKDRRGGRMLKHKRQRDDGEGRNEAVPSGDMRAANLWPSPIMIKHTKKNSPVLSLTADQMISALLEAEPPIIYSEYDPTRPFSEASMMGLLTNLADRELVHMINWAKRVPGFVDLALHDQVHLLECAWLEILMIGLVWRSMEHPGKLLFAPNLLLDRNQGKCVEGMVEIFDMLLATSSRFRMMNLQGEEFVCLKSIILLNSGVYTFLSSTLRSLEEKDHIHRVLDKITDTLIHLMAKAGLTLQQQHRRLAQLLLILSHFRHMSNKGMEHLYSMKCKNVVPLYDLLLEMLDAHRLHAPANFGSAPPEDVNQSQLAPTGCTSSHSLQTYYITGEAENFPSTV
How it was run: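 Displacement of a radioligand from estrogen receptor in bovine uterine membrane preparations; scintillation signal taken at 18 hours, DMSO as baseline. Single-concentration duplicates (25 uM) preceded concentration-response follow-up of actives.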

[12] = molecular target: PGR (gene 5241) (UniProt P06401); assay: NVS_NR_hPR: NovaScreen (NVS) Nuclear Receptor Binding Assay for human Progestron Receptor (PR) (AID 2283360);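 also: active means loss of bound radioligand signal versus DMSO baseline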
How it was run: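 T47D-derived receptor preparation, cell-free, with tritiated or iodinated radioligand displacement measured by scintillation 18 h post-dosing. Single 25 uM duplicate screen, then concentration series; signal loss relative to DMSO.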

[13] = molecular target: Estrogen receptor (Homo sapiens) (UniProt P03372); assay: OT_ER_ERaERa_1440: Odyssey Thera (OT) 24-hour HEK293T Protein-Complementation Assay for Estrogen Receptor-alpha/-alpha Homodimer (AID 2283349);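 also: hits raise fluorescence above DMSO for agonists and antagonists alike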
Estrogen receptor (Homo sapiens), sequence (P03372 whole entry, looked up, the tested form may be a part): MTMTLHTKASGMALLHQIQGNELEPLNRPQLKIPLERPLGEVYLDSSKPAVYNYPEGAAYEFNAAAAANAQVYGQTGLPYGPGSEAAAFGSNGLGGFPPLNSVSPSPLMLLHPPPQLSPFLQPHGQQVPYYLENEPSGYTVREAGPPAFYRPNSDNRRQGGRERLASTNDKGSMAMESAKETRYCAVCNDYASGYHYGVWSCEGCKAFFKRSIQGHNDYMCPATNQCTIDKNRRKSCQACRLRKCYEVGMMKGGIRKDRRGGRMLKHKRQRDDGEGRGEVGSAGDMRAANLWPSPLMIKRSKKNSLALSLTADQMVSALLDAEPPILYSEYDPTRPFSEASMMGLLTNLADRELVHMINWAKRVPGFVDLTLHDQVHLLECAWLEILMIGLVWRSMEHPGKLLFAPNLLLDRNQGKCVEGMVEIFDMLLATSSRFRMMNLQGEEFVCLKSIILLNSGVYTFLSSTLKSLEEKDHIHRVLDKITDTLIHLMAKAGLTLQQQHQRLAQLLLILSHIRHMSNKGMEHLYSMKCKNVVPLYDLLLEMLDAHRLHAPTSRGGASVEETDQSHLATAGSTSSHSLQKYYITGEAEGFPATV
How it was run: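 Cells (HEK293T) carrying the fragment-tagged ERα LBD (aa 310-547) pair are treated with chemical for 24 hours. Nuclear and/or cytoplasmic fluorescence is then quantified on a laser scanning cytometer. Activity is scored as signal gain against DMSO.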

[14] = molecular target: Estrogen receptor (Homo sapiens) (UniProt P03372); assay: OT_ER_ERaERa_0480: Odyssey Thera (OT) 8-hour HEK293T Protein-Complementation Assay for Estrogen Receptor-alpha/-alpha Homodimer (AID 2283351);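 also: rise in fluorescence from reassembled reporter fragments on ERα LBD homodimer in nucleus or whole cell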
How it was run: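 HEK293T cells stably expressing a PCA pair of ER alpha LBD (residues 310-547) were dosed for 8 hours. The gain in fluorescence intensity, nuclear for agonists and whole-cell for antagonists, was measured by laser scanning cytometry against DMSO vehicle.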

[15] = molecular target: Estrogen receptor (Homo sapiens) + Estrogen receptor beta (Homo sapiens) (UniProt P03372+Q92731); assay: OT_ER_ERaERb_0480: Odyssey Thera (OT) 8-hour HEK293T Protein-Complementation Assay for Estrogen Receptor-alpha/-beta Heterodimer (AID 2283352)
Estrogen receptor (Homo sapiens) + Estrogen receptor beta (Homo sapiens), sequence (P03372 whole entry, looked up, the tested form may be a part): as above
Estrogen receptor (Homo sapiens) + Estrogen receptor beta (Homo sapiens), sequence (Q92731 whole entry, looked up, the tested form may be a part): as the sequence (Q92731 whole entry, looked up, the tested form may be a part) above
How it was run: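 HEK293T cells expressing ER-alpha/ER-beta LBD fusions to complementary reporter fragments were dosed with compound for 8 hours. Heterodimer formation was read as increased nuclear (agonist) or nuclear plus cytoplasmic (antagonist) mean fluorescence intensity versus DMSO vehicle.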

[16] = molecular target: Estrogen receptor (Homo sapiens) (UniProt P03372); assay: NVS_NR_hER: NovaScreen (NVS) Nuclear Receptor Binding Assay for human Estrogen Receptor (ER) (AID 2283348)
How it was run: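 MCF7-derived receptor extract, radiolabelled ligand, competitive displacement. Read: scintillation counts at 18 h. DMSO = negative control/baseline. Primary 25 uM duplicate; follow-up concentration–response.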

[17] = molecular target: rat Mineralocorticoid Receptor (MR), Nr3c2 (gene 25672) (UniProt P22199); assay: NVS_NR_rMR: NovaScreen (NVS) Nuclear Receptor Binding Assay for rat Mineralocorticoid Receptor (MR) (AID 2283355)
How it was run: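 Radioligand displacement, scintillation readout; tissue source adrenalectomized rat brain supernatant. Read 24 h post-dose. Screened in duplicate at 25 uM, DMSO negative control, controls on every plate; actives re-run in concentration series.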

[18] = molecular target: human Peroxisome Proliferator-activated Receptor alpha (PPARa), PPARA (gene 5465) (UniProt Q07869); assay: NVS_NR_hPPARa: NovaScreen (NVS) Nuclear Receptor Binding Assay for human Peroxisome Proliferator-activated Receptor alpha (PPARa) (AID 2283359);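 also: activity means loss of TR-FRET signal versus DMSO baseline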
How it was run: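 TR-FRET signal measured at 1 h post-dosing; loss-of-signal versus DMSO negative control taken as activity. Extracted gene-protein, cell-free format. Initial single-point duplicates at 25 uM, then concentration-response retests.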

[19] = molecular target: bovine Gamma-Aminobutyric Acid Type A Receptor Agonist (GABAR Agonist), GABRA1 (gene 780973) (UniProt P08219); assay: NVS_LGIC_bGABAR_Agonist: NovaScreen (NVS) Ligand-Gated Ion Channel Assay for bovine Gamma-Aminobutyric Acid Type A Receptor Agonist (GABAR Agonist) (AID 2283338)
bovine Gamma-Aminobutyric Acid Type A Receptor Agonist (GABAR Agonist), GABRA1 (gene 780973), sequence (P08219 whole entry, looked up): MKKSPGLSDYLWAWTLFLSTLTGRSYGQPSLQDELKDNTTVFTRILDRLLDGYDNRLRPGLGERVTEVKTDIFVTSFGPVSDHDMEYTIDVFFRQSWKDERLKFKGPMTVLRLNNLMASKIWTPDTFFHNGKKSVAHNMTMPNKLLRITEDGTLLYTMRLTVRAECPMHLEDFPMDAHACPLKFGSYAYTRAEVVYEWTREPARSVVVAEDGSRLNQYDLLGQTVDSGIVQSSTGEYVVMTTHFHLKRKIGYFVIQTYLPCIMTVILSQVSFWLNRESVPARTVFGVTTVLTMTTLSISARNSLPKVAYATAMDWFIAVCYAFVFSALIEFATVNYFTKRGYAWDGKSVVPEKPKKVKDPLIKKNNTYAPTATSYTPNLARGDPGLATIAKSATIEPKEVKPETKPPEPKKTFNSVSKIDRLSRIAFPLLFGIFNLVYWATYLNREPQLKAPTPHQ
How it was run: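 Radioligand binding to bovine cerebellar membranes in agonist format, read by filter-based scintillation counting after 1 h. Primary screen in duplicate at 25 uM, with actives followed in concentration series. Gain of signal versus DMSO.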

[20] = molecular target: rat Glutamate, MK-801 Agonist Site (GluNMDA_MK801), Grin1 (gene 24408) (UniProt P35439); assay: NVS_LGIC_rGluNMDA_MK801_Agonist: NovaScreen (NVS) Ligand-Gated Ion Channel Assay for rat Glutamate, MK-801 Agonist Site (GluNMDA_MK801) (AID 2283340)
How it was run: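 Rat forebrain membrane preparation; MK-801-site radioligand binding read by filtration and scintillation after 1.5 h. Single-point 25 uM duplicate screen, followed by singleton concentration series to 50 uM max; DMSO baseline.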

Measured: AC50

CCN(CC)CCOc1ccc(C(=C(Cl)c2ccccc2)c2ccccc2)cc1
active: [2] 1.82 µM | [3] 11.6 µM | [4] 34 µM | [5] 4.82 µM | [6] 13.5 µM | [7] 21.5 nM and 118 nM and 9.83 nM | [8] 16.1 µM and 11 µM and 12.5 µM | [9] 25.9 µM and 21 µM | [10] 14.9 µM and 12.2 µM and 16.3 µM
inactive: [1] | [9]

CC(=O)[C@@]1(O)CC[C@H]2[C@@H]3CCC4=CC(=O)CC[C@]4(C)[C@H]3CC[C@@]21C
inactive: [11] | [5] | [7] | [9]
active: [3] 0.467 µM | [11] 15.4 µM | [5] 0.49 µM | [12] 0.645 µM

CS(=O)(=O)c1ccc([C@@H](C[C@H]2CCC(=O)C2)C(=O)Nc2cnccn2)cc1Cl
active: [2] 0.0043 µM
inactive: [13] | [14] | [15] | [7]

Cc1ccc(C(C)(C)C)c(O)c1
inactive: [16] | [13] | [14] | [15]
active: [7] 13.2 µM

CC(=O)CC(c1ccccc1)c1c(O)c2ccccc2oc1=O (stereo unspecified)
inactive: [5]

COC(=O)[C@H]1[C@H]2C[C@@H]3c4[nH]c5cc(OC)ccc5c4CCN3C[C@H]2C[C@@H](OC(=O)c2cc(OC)c(OC)c(OC)c2)[C@@H]1OC
active: [5] 19.2 µM

Nc1nc(=S)c2[nH]cnc2[nH]1
inactive: [16] | [13] | [14] | [15] | [7]

O=C(N[C@@H](c1ccccc1)[C@@H]1CCCCN1)c1cccc(C(F)(F)F)c1Cl
inactive: [13] | [14] | [17] | [7] | [18]
active: [4] 25 µM

CCCCCCCCCCCCCCCCO
inactive: [13] | [14]

CSc1ccc(Oc2ccc(S(N)(=O)=O)cc2CN(C)C)cc1C
inactive: [1] | [16] | [13] | [14] | [15] | [18] | [12]
active: [19] 38.8 µM | [2] 11.7 µM

NC1CCCCC1
inactive: [20] | [13] | [14] | [15] | [7]

CCCCCCCCCC[N+](C)(C)[O-]
inactive: [2] | [13] | [14] | [15] | [7]

CC(C)NCC(O)c1ccc(O)c(O)c1 (stereo unspecified)
inactive: [2] | [7] | [18] | [10]

CC(C)(C)c1ccccc1
inactive: [19] | [7] | [18]

Cc1cc(Cc2ccc(N)c(C)c2)ccc1N
inactive: [11] | [10]
active: [5] 25 µM | [7] 67.6 µM

Cc1ccc(-c2cc(C(F)(F)F)nn2-c2ccc(S(N)(=O)=O)cc2)cc1
inactive: [11] | [16] | [14]

N[C@@H](Cc1c[nH]c2ccccc12)C(=O)O
inactive: [19]

CC(C)OC(=O)C(C)(C)Oc1ccc(C(=O)c2ccc(Cl)cc2)cc1
inactive: [16] | [13] | [6] | [14] | [15] | [7]

Cc1c(C)c2c(c(C)c1O)CCC(C)(COc1ccc(CC3SC(=O)NC3=O)cc1)O2 (stereo unspecified)
inactive: [19] | [11] | [16] | [13] | [14] | [7]

CC(C)c1cccc(C(C)C)c1
inactive: [13] | [14]

CCCCc1nc2cccnc2n1Cc1ccc(-c2ccccc2-c2nnn[nH]2)cc1
inactive: [2] | [13] | [6] | [14] | [7]

CCC(C)N(C)C(=O)c1cc2ccccc2c(-c2ccccc2Cl)n1 (stereo unspecified)
inactive: [11] | [16] | [13] | [14] | [15] | [7] | [18]

O=Cc1ccccc1C=O
inactive: [11] | [16] | [13] | [14] | [7] | [12]
active: [5] 25 µM
